The supplement of paper PMC6555819

Assays:
Assay in all cases: PBM binding z-score (relative to random genomic background probes); higher = stronger binding; sequences stand for … in GC…GCGATTGACAGCGTAGAATGAAGG
[1] = test system: FXR:RXRa (NR concentration 270 nM, RXRa partner concentration 90 nM)
Procedure, shortened: (§1)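 Scanned fluorescence from custom Agilent 4×180K protein-binding microarrays was regression-normalized. Binding z-scores use random background probes as reference. Ligand-free nuclear receptor dimers were incubated on the arrays for 1 h and detected with antibodies against each partner (one per run).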

[2] = test system: LXRa:RXRa (NR concentration 270 nM, RXRa partner concentration 90 nM)
Procedure, shortened: as §1

[3] = test system: LXRa homodimer (NR concentration 270 nM)
Procedure, shortened: as §1

[4] = test system: LXRb:RXRa (NR concentration 270 nM, RXRa partner concentration 90 nM)
Procedure, shortened: as §1

[5] = test system: PPARa:RXRa (NR concentration 270 nM, RXRa partner concentration 90 nM)
Procedure, shortened: as §1

[6] = test system: PPARg:RXRa (NR concentration 180 nM, RXRa partner concentration 90 nM)
Procedure, shortened: as §1

[7] = test system: PPARg:RXRa 270nM:90nM, anti-RXR (NR concentration 270 nM, RXRa partner concentration 90 nM)
Procedure, shortened: as §1

[8] = test system: PPARg:RXRa 30nM:10nM, anti-RXR (NR concentration 30 nM, RXRa partner concentration 10 nM)
Procedure, shortened: as §1

[9] = test system: PPARg:RXRa 90nM:30nM, anti-RXR (NR concentration 90 nM, RXRa partner concentration 30 nM)
Procedure, shortened: as §1

[10] = test system: PPARg:RXRa DBDmut IVT, anti-RXR (DBD mutation: RXRa K156A/R161A, NR concentration 270 nM, RXRa partner concentration 90 nM)
Procedure, shortened: as §1

[11] = test system: PPARg:RXRa IVT, anti-PPARg (NR concentration 270 nM, RXRa partner concentration 90 nM)
Procedure, shortened: as §1

[12] = test system: PPARg homodimer (NR concentration 180 nM)
Procedure, shortened: as §1

[13] = test system: PXR:RXRa (NR concentration 270 nM, RXRa partner concentration 90 nM)
Procedure, shortened: as §1

[14] = test system: PXR homodimer (NR concentration 270 nM)
Procedure, shortened: as §1

[15] = test system: RARa:RXR (NR concentration 270 nM, RXRa partner concentration 90 nM)
Procedure, shortened: as §1

[16] = test system: RARa homodimer (NR concentration 270 nM)
Procedure, shortened: as §1

[17] = test system: RARb:RXRa (NR concentration 270 nM, RXRa partner concentration 90 nM)
Procedure, shortened: as §1

Sequence	PBM binding z-score [1]	PBM binding z-score [2]	PBM binding z-score [3]	PBM binding z-score [4]	PBM binding z-score [5]	PBM binding z-score [6]	PBM binding z-score [7]	PBM binding z-score [8]	PBM binding z-score [9]	PBM binding z-score [10]	PBM binding z-score [11]	PBM binding z-score [12]	PBM binding z-score [13]	PBM binding z-score [14]	PBM binding z-score [15]	PBM binding z-score [16]	PBM binding z-score [17]
CCGAGTAGGTTACGAGGAGGCATTCAGTGCGAAT	-0.167	4.4	-0.319	0.864	1.26	0.943	1.25	-0.283	0.832	4.34	3.39	-0.438	0.196	-0.429	0.244	-0.663	0.685
CCGAGTAGGTTACGAGGGGGCATACAGTGCGAAT	2.06	6.92	1.29	6.04	3.52	2.73	3.69	1.1	2.54	4.86	4.23	2.45	4.27	2.55	3.03	1.01	2.15
CTATGTAGGTTAAGGGGGTCAGTCAGTTTGAAAG	3.26	3.55	1.38	5.26	5.54	8.01	7.42	5.06	7.09	7.45	7.33	3.02	4.52	6.85	4.15	0.767	3.2
CTATGTAGTTTAAGGGGGTCATTCAGTTTGAAAG	4.48	4.76	3.99	6.25	5.3	4.03	5.19	2.68	4.56	3.79	4.99	4.75	5.93	13.2	5.64	2.73	3.68
CCGAGTATGTTACGAGGGGGCATTCAGTGCGAAT	1.03	4.44	0.955	3.9	2.28	0.244	1.45	0.332	1.29	1.52	1.95	1.3	3.07	4.74	2.27	0.735	1.15
CTATGAAGGTTAAGGGGGTCATTCAGTTTGAAAG	5.47	5.4	3.45	6.37	5.65	5.21	6.01	3.46	5.16	3.68	5.15	4.25	6.22	13.8	6.01	2.51	4.05
TCGAGTAGGTTACGGGGGTATTCAGGGATGAAGA	1.78	2.4	0.457	4.07	3.45	4.49	4.53	2.64	3.61	4.5	5.38	1.51	2.09	0.83	2.49	0.925	2.07
TCGAGTAGGTTACGGGGCCATTCAGGGATGAAGA	0.993	0.505	-0.236	0.939	2.58	3.24	3.52	1.65	2.58	3.76	4.63	0.412	0.639	-0.128	0.892	-0.208	1.44
TCGAGTAGGTTACGGGGGCATTCCGGGATGAAGA	2.68	2.91	0.0862	4.94	4.29	5.89	5.67	2.85	4.91	4.92	5.8	1.57	3.08	1.1	3.14	0.0892	2.51
TCGAATAGGTTACGGGGGCATTCAGGGATGAAGA	3.92	3.9	1.2	5.78	5.11	5.71	5.84	4.46	5.39	4.48	5.46	2.1	3.82	1.8	3.69	1.33	3.33
CCGAGTAGGATACGAGGGGGCATTCAGTGCGAAT	0.863	1.35	0.542	3.08	1.75	0.323	1.47	0.0307	1.08	0.37	0.975	0.513	2.31	3.26	1.78	-0.298	0.887
CTATGTAAGTTAAGGGGGTCATTCAGTTTGAAAG	4.5	4.34	2.4	6.24	5.31	3.92	5.21	2.84	4.55	3.56	5.22	3.28	5.6	10.3	5.28	2.58	3.35
CCGAGTAGGTTGCGAGGGGGCATTCAGTGCGAAT	1.26	2.94	0.489	4.71	2.73	0.173	1.85	0.127	1.53	1.37	2.13	0.668	3.67	4.85	2.34	0.292	1.57
TTGAGTAGGTTACGGGGGCATTCAGGGATGAAGA	3.06	3.3	1.18	5.2	4.63	7.11	6.44	4.81	5.83	6.29	6.86	5.24	3.31	3.21	3.81	2.56	2.9
CTATGTAGGTTAAGGGGGTCCTTCAGTTTGAAAG	1.09	1.76	0.414	3.75	4.29	6.59	6.57	4.47	6.41	7.26	6.7	1.58	2.33	1.68	1.92	0.652	1.67
